Experimental data from PubChem BioAssay (EPA / NIEHS).
The source made the active and inactive calls. Rule for the calls: active = hit-call score of the fitted dose curve at least 0.9, where 1 is the maximum; inactive = score below 0.9.

How the values were obtained:
Settings in all cases: mRNA level, 48 h; actives raise or lower the signal
[1] = read-out: JUN Transcription Factor, JUN (gene 3725); experiment: LTEA_HepaRG_JUN: Life Technologies and Expression Analysis (LTEA) Assay for JUN Transcription Factor using HepaRG (AID 2283513)
Procedure, shortened: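 Human HepaRG liver cells receive test chemicals in 0.5% DMSO for 48 h across an eight-point range topping at 100 uM. Expression changes in JUN are scored in both directions against the DMSO vehicle.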

[2] = read-out: Lipase C (LIPC), LIPC (gene 3990); experiment: LTEA_HepaRG_LIPC: Life Technologies and Expression Analysis (LTEA) Assay for Lipase C (LIPC) using HepaRG (AID 2283514)
Procedure, shortened: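 Differentiated human HepaRG cells in serum-free induction medium were exposed in duplicate for 48 h to eight concentrations (top 100 uM, half-log steps, 0.5% DMSO). LIPC mRNA was quantified by TaqMan qRT-PCR, normalized to ACTB, GAPDH and POLR2A, with bidirectional fitting versus DMSO.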

[3] = read-out: Lipoprotein lipase (LPL), LPL (gene 4023); experiment: LTEA_HepaRG_LPL: Life Technologies and Expression Analysis (LTEA) Assay for Lipoprotein lipase (LPL) using HepaRG (AID 2283515)
Procedure, shortened: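 Differentiated human HepaRG cells in serum-free induction medium were exposed in duplicate for 48 h to eight half-log concentrations (top 100 uM) in 0.5% DMSO. LPL mRNA was quantified by TaqMan qRT-PCR, normalized to ACTB, GAPDH and POLR2A.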

[4] = read-out: MicroRNA 122 (MIR122), gene 406906; experiment: LTEA_HepaRG_MIR122: Life Technologies and Expression Analysis (LTEA) Assay for MicroRNA 122 (MIR122) using HepaRG (AID 2283516); note: the transcript read is the microRNA miR-122
Procedure, shortened: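 HepaRG, 48 h exposure, 8-pt half-log from 100 uM, 0.5% DMSO; TaqMan qRT-PCR; bidirectional fit vs DMSO.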

[5] = read-out: matrix metalloproteinase-10 (MMP10), MMP10 (gene 4319); experiment: LTEA_HepaRG_MMP10: Life Technologies and Expression Analysis (LTEA) Assay for matrix metalloproteinase-10 (MMP10) using HepaRG (AID 2283517)
Procedure, shortened: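 HepaRG, collagen I, ~100,000 cells/well; serum-free induction medium; 48 h exposure, duplicate, 8-pt half-log to 100 uM, 0.5% DMSO. Readout: TaqMan qRT-PCR, normalized to ACTB/GAPDH/POLR2A; bidirectional fit vs DMSO.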

[6] = read-out: MYC, MYC (gene 4609); experiment: LTEA_HepaRG_MYC: Life Technologies and Expression Analysis (LTEA) Assay for MYC using HepaRG (AID 2283518)
Procedure, shortened: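 Cells are thawed, plated and cultured 48 h, then treated for 48 h with test chemicals (eight half-log concentrations from 100 uM, 0.5% DMSO vehicle). RNA is isolated and MYC expression quantified by qRT-PCR against three housekeeping genes.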

[7] = read-out: matrix metalloproteinase-3 (MMP3), MMP3 (gene 4314); experiment: LTEA_HepaRG_MMP3: Life Technologies and Expression Analysis (LTEA) Assay for matrix metalloproteinase-3 (MMP3) using HepaRG (AID 2283519)
Procedure, shortened: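 Differentiated human HepaRG cells, plated 48 h on collagen I, were exposed in duplicate for 48 h in serum-free induction medium to eight half-log concentrations up to 100 uM in 0.5% DMSO. MMP3 mRNA was quantified by TaqMan qRT-PCR, normalised to ACTB, GAPDH and POLR2A.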

[8] = read-out: Paternally Expressed 10 (PEG10), PEG10 (gene 23089); experiment: LTEA_HepaRG_PEG10: Life Technologies and Expression Analysis (LTEA) Assay for Paternally Expressed 10 (PEG10) using HepaRG (AID 2283520)
Procedure, shortened: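 Chemicals tested on HepaRG cells for 48 h, highest concentration 100 uM. PEG10 expression assessed by qRT-PCR relative to DMSO control.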

[9] = read-out: Protein phosphatase 2A (PPP2R4), PTPA (gene 5524); experiment: LTEA_HepaRG_PPP2R4: Life Technologies and Expression Analysis (LTEA) Assay for Protein phosphatase 2A (PPP2R4) using HepaRG (AID 2283522)
Procedure, shortened: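 Gene-expression endpoint in HepaRG hepatic cells: 48 h treatment across eight half-log concentrations up to 100 uM in 0.5% DMSO. PPP2R4 mRNA by qRT-PCR, normalized to three endogenous control genes.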

[10] = read-out: Phosphatase and tensin (PTEN), PTEN (gene 5728); experiment: LTEA_HepaRG_PTEN: Life Technologies and Expression Analysis (LTEA) Assay for Phosphatase and tensin (PTEN) using HepaRG (AID 2283523)
Procedure, shortened: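 Differentiated human HepaRG cells, plated 48 h then switched to serum-free induction medium, were exposed in duplicate for 48 h to eight half-log concentrations up to 100 uM in 0.5% DMSO. PTEN mRNA measured by TaqMan qRT-PCR, normalized to ACTB/GAPDH/POLR2A, bidirectional fit versus DMSO.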

[11] = read-out: solute carrier (SLC22A1), SLC22A1 (gene 6580); experiment: LTEA_HepaRG_SLC22A1: Life Technologies and Expression Analysis (LTEA) Assay for solute carrier (SLC22A1) using HepaRG (AID 2283524)
Procedure, shortened: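 Human HepaRG cells were plated 48 h, switched to serum-free induction medium, then exposed in duplicate for 48 h to 8-point half-log series from 100 uM in 0.5% DMSO. SLC22A1 mRNA measured by qRT-PCR, normalized to ACTB/GAPDH/POLR2A, fitted bidirectionally versus DMSO.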

[12] = read-out: Pyruvate Dehydrogenase Kinase 4 (PDK4), PDK4 (gene 5166); experiment: LTEA_HepaRG_PDK4: Life Technologies and Expression Analysis (LTEA) Assay for Pyruvate Dehydrogenase Kinase 4 (PDK4) using HepaRG (AID 2283525)
Procedure, shortened: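 Differentiated human HepaRG cells, pre-cultured 48 h, were exposed in duplicate for 48 h in serum-free induction medium to eight half-log concentrations up to 100 uM in 0.5% DMSO. PDK4 mRNA was quantified by qRT-PCR, normalized to ACTB, GAPDH and POLR2A, bidirectional fitting versus DMSO.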

[13] = read-out: NAD(P)H dehydrogenase [quinone] 1 (NQO1), NQO1 (gene 1728); experiment: LTEA_HepaRG_NQO1: Life Technologies and Expression Analysis (LTEA) Assay for NAD(P)H dehydrogenase [quinone] 1 (NQO1) using HepaRG (AID 2283526)
Procedure, shortened: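 Human HepaRG hepatic cells received chemicals for 48 h in serum-free induction medium with 0.5% DMSO, up to 100 uM. Expression was assessed by TaqMan qRT-PCR against housekeeping controls and fitted bidirectionally against DMSO.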

[14] = read-out: Nuclear factor erythroid 2-related factor 2 (Homo sapiens) (UniProt Q16236); experiment: LTEA_HepaRG_NFE2L2: Life Technologies and Expression Analysis (LTEA) Assay for Nuclear factor erythroid 2-related factor 2 (NFE2L2) Transcription Factor using HepaRG (AID 2283527)
Procedure, shortened: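 Differentiated human HepaRG cells in serum-free induction medium were exposed for 48 h to eight concentrations (top 100 uM, half-log dilutions, 0.5% DMSO), in duplicate. NFE2L2 mRNA was quantified by TaqMan qRT-PCR, normalized to ACTB, GAPDH and POLR2A, with bidirectional fitting versus DMSO.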

[15] = read-out: succinate dehydrogenase complex iron sulfur subunit B (SDHB), SDHB (gene 6390); experiment: LTEA_HepaRG_SDHB: Life Technologies and Expression Analysis (LTEA) Assay for succinate dehydrogenase complex iron sulfur subunit B (SDHB) using HepaRG (AID 2283528)
Procedure, shortened: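 SDHB transcript level read by TaqMan qRT-PCR, housekeeping-normalised (ACTB, GAPDH, POLR2A), after 48 h chemical treatment of plated HepaRG cells; eight concentrations top 100 uM, half-log steps, 0.5% DMSO, duplicates; fitted both directions against DMSO.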

[16] = read-out: Signal transducer and activator of transcription 3 (Homo sapiens) (UniProt P40763); experiment: LTEA_HepaRG_STAT3: Life Technologies and Expression Analysis (LTEA) Assay for Signal transducer and activator of transcription (STAT3) using HepaRG (AID 2283529)
Procedure, shortened: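 Differentiated human HepaRG cells in serum-free induction medium were exposed in duplicate for 48 h to eight half-log concentrations up to 100 uM in 0.5% DMSO. STAT3 mRNA was quantified by TaqMan qRT-PCR, normalized to ACTB, GAPDH and POLR2A, and fitted bidirectionally against DMSO.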

[17] = read-out: solute carrier (SLCO1B1), SLCO1B1 (gene 10599); experiment: LTEA_HepaRG_SLCO1B1: Life Technologies and Expression Analysis (LTEA) Assay for solute carrier (SLCO1B1) using HepaRG (AID 2283530)
Procedure, shortened: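 Gain or loss of SLCO1B1 mRNA is fitted against the 0.5% DMSO vehicle in human HepaRG liver cells treated 48 h at up to 100 uM in half-log steps. Expression comes from qRT-PCR normalized to endogenous controls.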

[18] = read-out: sulfotransferase 2A1 (SULT2A1), SULT2A1 (gene 6822); experiment: LTEA_HepaRG_SULT2A1: Life Technologies and Expression Analysis (LTEA) Assay for sulfotransferase 2A1 (SULT2A1) using HepaRG (AID 2283531)
Procedure, shortened: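 Cells were plated and cultured 48 h, switched to serum-free induction medium, then dosed in duplicate for 48 h (8 concentrations, max 100 uM). RNA was isolated and SULT2A1 expression measured by qRT-PCR; gain or loss of signal fitted relative to DMSO.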

[19] = read-out: Transforming Growth Factor (TGFA), TGFA (gene 7039); experiment: LTEA_HepaRG_TGFA: Life Technologies and Expression Analysis (LTEA) Assay for Transforming Growth Factor (TGFA) using HepaRG (AID 2283532)
Procedure, shortened: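 Differentiated human HepaRG cells, plated 48 h then switched to serum-free induction medium, were exposed in duplicate for 48 h to 8-point half-log series from 100 uM in 0.5% DMSO. TGFA mRNA measured by qRT-PCR, normalized to ACTB/GAPDH/POLR2A, bidirectional fit versus DMSO.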

[20] = read-out: Nuclear factor NF-kappa-B p105 subunit (Homo sapiens) (UniProt P19838); experiment: LTEA_HepaRG_NFKB1: Life Technologies and Expression Analysis (LTEA) Assay for Nuclear Factor Kappa B Subunit 1 (NFKB1) using HepaRG (AID 2283521)
Procedure, shortened: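 NFKB1 transcript was measured by TaqMan qRT-PCR on Fluidigm arrays, normalised to three housekeeping genes and fitted in both directions against 0.5% DMSO. HepaRG cells were dosed in duplicate for 48 h in serum-free induction medium, eight half-log steps from 100 uM.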

Measured: AC50

Sequence of Nuclear factor erythroid 2-related factor 2 (Homo sapiens) (Q16236 whole entry, looked up): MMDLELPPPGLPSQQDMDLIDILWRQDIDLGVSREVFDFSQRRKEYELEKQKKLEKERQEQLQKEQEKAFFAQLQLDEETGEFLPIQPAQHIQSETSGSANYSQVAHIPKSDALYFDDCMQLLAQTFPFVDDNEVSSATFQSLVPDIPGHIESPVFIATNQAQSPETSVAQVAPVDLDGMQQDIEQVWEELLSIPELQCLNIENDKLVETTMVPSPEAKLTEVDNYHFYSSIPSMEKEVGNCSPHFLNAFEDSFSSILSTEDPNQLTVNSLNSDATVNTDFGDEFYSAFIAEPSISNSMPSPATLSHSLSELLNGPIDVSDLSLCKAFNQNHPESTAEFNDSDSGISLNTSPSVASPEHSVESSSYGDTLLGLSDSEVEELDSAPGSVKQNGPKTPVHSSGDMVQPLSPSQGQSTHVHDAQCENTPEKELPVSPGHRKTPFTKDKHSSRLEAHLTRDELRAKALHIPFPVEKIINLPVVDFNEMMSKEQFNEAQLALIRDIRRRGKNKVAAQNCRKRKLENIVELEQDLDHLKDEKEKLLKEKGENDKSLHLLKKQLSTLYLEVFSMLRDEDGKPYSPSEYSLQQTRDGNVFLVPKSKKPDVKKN
Sequence of Signal transducer and activator of transcription 3 (Homo sapiens) (P40763 whole entry, looked up): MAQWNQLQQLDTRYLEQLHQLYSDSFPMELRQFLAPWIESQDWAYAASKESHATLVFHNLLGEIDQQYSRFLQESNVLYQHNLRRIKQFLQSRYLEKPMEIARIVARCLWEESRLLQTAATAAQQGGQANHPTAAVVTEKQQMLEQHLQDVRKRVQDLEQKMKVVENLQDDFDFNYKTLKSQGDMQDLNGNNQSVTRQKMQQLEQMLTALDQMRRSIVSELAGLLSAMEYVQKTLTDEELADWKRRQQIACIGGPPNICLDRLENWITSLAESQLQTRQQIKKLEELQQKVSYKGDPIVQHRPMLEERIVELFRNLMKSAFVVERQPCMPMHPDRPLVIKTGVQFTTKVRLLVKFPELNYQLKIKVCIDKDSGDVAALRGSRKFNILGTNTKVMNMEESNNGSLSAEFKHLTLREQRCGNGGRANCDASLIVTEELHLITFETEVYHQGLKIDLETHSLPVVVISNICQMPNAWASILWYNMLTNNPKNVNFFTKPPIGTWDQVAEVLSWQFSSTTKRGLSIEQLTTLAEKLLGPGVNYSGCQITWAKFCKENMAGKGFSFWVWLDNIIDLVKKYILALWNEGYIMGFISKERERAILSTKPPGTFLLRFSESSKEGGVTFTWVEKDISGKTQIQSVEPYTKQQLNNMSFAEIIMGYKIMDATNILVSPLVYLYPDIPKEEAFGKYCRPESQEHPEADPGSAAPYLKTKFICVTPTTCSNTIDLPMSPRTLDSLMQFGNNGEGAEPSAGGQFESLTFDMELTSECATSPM
Sequence of Nuclear factor NF-kappa-B p105 subunit (Homo sapiens) (P19838 whole entry, looked up): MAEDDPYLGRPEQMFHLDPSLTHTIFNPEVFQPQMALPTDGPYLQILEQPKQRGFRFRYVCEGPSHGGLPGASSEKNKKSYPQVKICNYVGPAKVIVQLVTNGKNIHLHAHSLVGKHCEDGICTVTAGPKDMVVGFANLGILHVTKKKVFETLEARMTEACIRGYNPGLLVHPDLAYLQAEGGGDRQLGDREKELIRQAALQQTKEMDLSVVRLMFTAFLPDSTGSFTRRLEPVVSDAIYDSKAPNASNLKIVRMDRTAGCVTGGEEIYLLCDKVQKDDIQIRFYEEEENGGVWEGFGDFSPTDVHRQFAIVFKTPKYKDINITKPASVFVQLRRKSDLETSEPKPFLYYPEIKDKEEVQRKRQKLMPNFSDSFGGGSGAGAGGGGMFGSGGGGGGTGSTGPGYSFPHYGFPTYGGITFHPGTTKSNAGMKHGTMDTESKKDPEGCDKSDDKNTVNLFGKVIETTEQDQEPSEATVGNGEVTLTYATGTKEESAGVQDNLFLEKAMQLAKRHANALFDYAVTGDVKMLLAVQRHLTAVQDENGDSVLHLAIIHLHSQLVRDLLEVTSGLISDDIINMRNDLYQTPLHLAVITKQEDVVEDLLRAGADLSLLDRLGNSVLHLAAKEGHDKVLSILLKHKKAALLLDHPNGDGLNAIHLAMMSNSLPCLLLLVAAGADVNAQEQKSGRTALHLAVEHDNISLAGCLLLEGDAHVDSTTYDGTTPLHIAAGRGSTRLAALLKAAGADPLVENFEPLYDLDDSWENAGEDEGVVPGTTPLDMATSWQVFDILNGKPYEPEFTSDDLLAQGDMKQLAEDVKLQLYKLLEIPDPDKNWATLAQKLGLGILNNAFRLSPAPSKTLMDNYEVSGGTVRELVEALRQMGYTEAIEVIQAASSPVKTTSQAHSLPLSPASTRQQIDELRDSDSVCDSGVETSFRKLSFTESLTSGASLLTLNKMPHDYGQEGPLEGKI

CCc1cccc(CC)c1N
inactive: [1] | [2] | [3] | [4] | [5] | [6] | [7] | [8] | [9] | [10] | [11] | [12] | [13] | [14] | [15] | [16] | [17] | [18] | [19]

c1ccc2ncccc2c1
active: [14] 50 µM
inactive: [1] | [2] | [3] | [4] | [5] | [6] | [7] | [8] | [9] | [10] | [11] | [12] | [13] | [15] | [16] | [17] | [18] | [19]

CCCc1ccccc1
inactive: [1] | [2] | [3] | [4] | [5] | [6] | [7] | [8] | [9] | [10] | [11] | [12] | [13] | [14] | [15] | [16] | [17] | [18] | [19]

CC1(C)C(=O)N(Cl)C(=O)N1Cl
inactive: [1] | [2] | [3] | [4] | [5] | [6] | [7] | [8] | [9] | [10] | [11] | [12] | [13] | [14] | [15] | [16] | [17] | [18] | [19]

CCOC(N)=O
inactive: [1] | [2] | [3] | [4] | [5] | [6] | [7] | [8] | [9] | [10] | [11] | [12] | [13] | [14] | [15] | [16] | [17] | [18] | [19]

C[C@@H](Oc1ccc(CNC(=O)c2cccnc2Oc2ccc3c(c2)OCO3)c(F)c1)C(=O)O
active: [12] 50 µM
inactive: [1] | [2] | [3] | [4] | [5] | [6] | [8] | [20] | [9] | [10] | [11] | [13] | [14] | [15] | [16] | [17] | [18] | [19]
